# Measured values published in publication PMC10812921, “Transcriptional Coactivator BOB1 (OBF1, OCA-B) Modulates the Specificity of DNA Recognition by the POU-Domain Factors OCT1 and OCT2 in a Monomeric Configuration”.
# Columns and labels:
# POU1 (OCT1 POU domain) = POU1 (OCT1 POU domain) (human, UniProt P14859 260-458); assay: EMSA-SELEX-seq; no BOB1; 20 mM Tris-HCl pH 7.6, 140 mM NaCl, 10% glycerol, 0.5 mM EDTA, 0.05% Triton X-100, 0.1 mg/mL BSA, 0.1 mg/mL poly(dI-dC), 5 mM DTT, room temperature, 20 min; high values mean tight binding; conditions: protein: recombinant; dsDNA, one strand shown
# Sequence of POU1 (OCT1 POU domain) (P14859 260-458): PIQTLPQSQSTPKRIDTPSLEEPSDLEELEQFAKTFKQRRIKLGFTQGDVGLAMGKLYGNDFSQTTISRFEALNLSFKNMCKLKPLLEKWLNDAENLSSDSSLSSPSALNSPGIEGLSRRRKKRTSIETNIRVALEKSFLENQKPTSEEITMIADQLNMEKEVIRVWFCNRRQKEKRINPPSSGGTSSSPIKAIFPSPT
# Summary of the method: (§1)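 Tagged POU-domain proteins were expressed in E. coli BL21, purified under denaturing conditions and renatured. Then 30 ng was mixed with 300 ng of a PCR-amplified double-stranded random 35-nt library, with or without 28 ng coactivator protein, in 20 μL Tris–HCl pH 7.6 binding buffer for 20 min at RT. Complex bands were cut from native 6% PAGE, eluted and PCR-amplified over four rounds, then Illumina-sequenced. Binding preference is the percentage of sequenced 8-mers matching a motif pattern.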
# POU2 (OCT2 POU domain) = target: T1, POU2 (OCT2 POU domain) (human, UniProt P09086 175-386); assay: as above; conditions: protein: recombinant; dsDNA, one strand shown
# T1 sequence: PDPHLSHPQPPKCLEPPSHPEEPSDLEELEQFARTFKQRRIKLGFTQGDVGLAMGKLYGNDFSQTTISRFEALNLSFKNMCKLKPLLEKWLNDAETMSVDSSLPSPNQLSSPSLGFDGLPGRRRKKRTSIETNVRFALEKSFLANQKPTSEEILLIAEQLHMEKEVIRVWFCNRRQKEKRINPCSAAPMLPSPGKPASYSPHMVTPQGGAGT
# Summary of the method: as §1
# [1] = target: POU1 (OCT1 POU domain);BOB1 (OBF1, OCA-B) (human;human, UniProt P14859;Q16633 260-458;1-256, |); assay: EMSA-SELEX-seq; with BOB1 (ternary complex band); 20 mM Tris-HCl pH 7.6, 140 mM NaCl, 10% glycerol, 0.5 mM EDTA, 0.05% Triton X-100, 0.1 mg/mL BSA, 0.1 mg/mL poly(dI-dC), 5 mM DTT, room temperature, 20 min; high values mean tight binding; conditions: protein: recombinant;recombinant; copies: 1;1; dsDNA, one strand shown
# Summary of the method: as §1
# [2] = target: T2, POU2 (OCT2 POU domain);BOB1 (OBF1, OCA-B) (human;human, UniProt P09086;Q16633 175-386;1-256, |); assay: as above; conditions: protein: recombinant;recombinant; copies: 1;1; dsDNA, one strand shown
# T2 sequence 1: T1 sequence
# T2 sequence 2: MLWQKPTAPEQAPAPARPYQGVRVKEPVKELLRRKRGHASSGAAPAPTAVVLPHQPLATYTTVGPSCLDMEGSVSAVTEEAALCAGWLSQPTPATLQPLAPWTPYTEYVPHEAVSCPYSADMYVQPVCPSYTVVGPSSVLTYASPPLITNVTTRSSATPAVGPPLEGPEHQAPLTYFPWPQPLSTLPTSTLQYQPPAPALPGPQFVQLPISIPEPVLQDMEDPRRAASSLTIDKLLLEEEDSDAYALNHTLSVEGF
# Summary of the method: as §1
Sequence,binding signal (POU1 (OCT1 POU domain)),binding signal (POU2 (OCT2 POU domain)),binding signal [1],binding signal [2]
ATAGTAAA,0.12 % of ANNNNAAN 8-mers,0.115 % of ANNNNAAN 8-mers,0.128 % of ANNNNAAN 8-mers,0.106 % of ANNNNAAN 8-mers
ATAAGAAA,0.1 % of ANNNNAAN 8-mers,0.0955 % of ANNNNAAN 8-mers,0.118 % of ANNNNAAN 8-mers,0.0826 % of ANNNNAAN 8-mers
ATGCAAAT,5.32 % of ANNNNAAN 8-mers,5.41 % of ANNNNAAN 8-mers,8.18 % of ANNNNAAN 8-mers,12.6 % of ANNNNAAN 8-mers
ACGGTAAA,0.0389 % of ANNNNAAN 8-mers,0.0524 % of ANNNNAAN 8-mers,0.0507 % of ANNNNAAN 8-mers,0.0504 % of ANNNNAAN 8-mers
AACAGAAG,0.0244 % of ANNNNAAN 8-mers,0.0339 % of ANNNNAAN 8-mers,0.0273 % of ANNNNAAN 8-mers,0.0297 % of ANNNNAAN 8-mers
AAGGAAAG,0.0576 % of ANNNNAAN 8-mers,0.0524 % of ANNNNAAN 8-mers,0.0792 % of ANNNNAAN 8-mers,0.0644 % of ANNNNAAN 8-mers
AAAGTAAT,0.103 % of ANNNNAAN 8-mers,0.14 % of ANNNNAAN 8-mers,0.11 % of ANNNNAAN 8-mers,0.0941 % of ANNNNAAN 8-mers
ATGCCAAC,0.0225 % of ANNNNAAN 8-mers,0.0293 % of ANNNNAAN 8-mers,0.025 % of ANNNNAAN 8-mers,0.0124 % of ANNNNAAN 8-mers
ATGGTAAC,0.0454 % of ANNNNAAN 8-mers,0.0621 % of ANNNNAAN 8-mers,0.0316 % of ANNNNAAN 8-mers,0.0429 % of ANNNNAAN 8-mers
ATGACAAC,0.0259 % of ANNNNAAN 8-mers,0.0207 % of ANNNNAAN 8-mers,0.0277 % of ANNNNAAN 8-mers,0.0355 % of ANNNNAAN 8-mers
ATGCGAAG,0.0538 % of ANNNNAAN 8-mers,0.0604 % of ANNNNAAN 8-mers,0.0523 % of ANNNNAAN 8-mers,0.057 % of ANNNNAAN 8-mers
AATGAAAC,0.0461 % of ANNNNAAN 8-mers,0.0719 % of ANNNNAAN 8-mers,0.0433 % of ANNNNAAN 8-mers,0.0487 % of ANNNNAAN 8-mers
AGAAAAAC,0.04 % of ANNNNAAN 8-mers,0.0368 % of ANNNNAAN 8-mers,0.0519 % of ANNNNAAN 8-mers,0.0396 % of ANNNNAAN 8-mers
AATTAAAA,0.364 % of ANNNNAAN 8-mers,0.399 % of ANNNNAAN 8-mers,0.156 % of ANNNNAAN 8-mers,0.151 % of ANNNNAAN 8-mers
AAAACAAG,0.0641 % of ANNNNAAN 8-mers,0.0432 % of ANNNNAAN 8-mers,0.087 % of ANNNNAAN 8-mers,0.0751 % of ANNNNAAN 8-mers
ATAACAAC,0.0252 % of ANNNNAAN 8-mers,0.0391 % of ANNNNAAN 8-mers,0.0222 % of ANNNNAAN 8-mers,0.0347 % of ANNNNAAN 8-mers
ACGTAAAG,0.0416 % of ANNNNAAN 8-mers,0.0409 % of ANNNNAAN 8-mers,0.0667 % of ANNNNAAN 8-mers,0.0479 % of ANNNNAAN 8-mers
AGGATAAA,0.0549 % of ANNNNAAN 8-mers,0.0834 % of ANNNNAAN 8-mers,0.0609 % of ANNNNAAN 8-mers,0.0718 % of ANNNNAAN 8-mers
ATTCTAAT,0.448 % of ANNNNAAN 8-mers,0.532 % of ANNNNAAN 8-mers,0.12 % of ANNNNAAN 8-mers,0.152 % of ANNNNAAN 8-mers
AAAGTAAG,0.0641 % of ANNNNAAN 8-mers,0.0685 % of ANNNNAAN 8-mers,0.0851 % of ANNNNAAN 8-mers,0.0834 % of ANNNNAAN 8-mers
AACTAAAC,0.0225 % of ANNNNAAN 8-mers,0.0299 % of ANNNNAAN 8-mers,0.0289 % of ANNNNAAN 8-mers,0.0264 % of ANNNNAAN 8-mers
ATAGCAAA,0.0744 % of ANNNNAAN 8-mers,0.0552 % of ANNNNAAN 8-mers,0.078 % of ANNNNAAN 8-mers,0.0454 % of ANNNNAAN 8-mers
ACAGCAAT,0.0286 % of ANNNNAAN 8-mers,0.0288 % of ANNNNAAN 8-mers,0.0281 % of ANNNNAAN 8-mers,0.0215 % of ANNNNAAN 8-mers
AACACAAA,0.0454 % of ANNNNAAN 8-mers,0.0443 % of ANNNNAAN 8-mers,0.0648 % of ANNNNAAN 8-mers,0.0438 % of ANNNNAAN 8-mers
ACCGTAAC,0.0118 % of ANNNNAAN 8-mers,0.019 % of ANNNNAAN 8-mers,0.018 % of ANNNNAAN 8-mers,0.0272 % of ANNNNAAN 8-mers

Sequence,binding signal (POU1 (OCT1 POU domain)),binding signal (POU2 (OCT2 POU domain)),binding signal [1],binding signal [2]
AAGGAAAA,0.113 % of ANNNNAAN 8-mers,0.0955 % of ANNNNAAN 8-mers,0.17 % of ANNNNAAN 8-mers,0.0999 % of ANNNNAAN 8-mers
ATGCGAAC,0.04 % of ANNNNAAN 8-mers,0.0357 % of ANNNNAAN 8-mers,0.0386 % of ANNNNAAN 8-mers,0.0347 % of ANNNNAAN 8-mers
AGACAAAG,0.0404 % of ANNNNAAN 8-mers,0.0374 % of ANNNNAAN 8-mers,0.0558 % of ANNNNAAN 8-mers,0.0248 % of ANNNNAAN 8-mers
ATACGAAG,0.0481 % of ANNNNAAN 8-mers,0.0552 % of ANNNNAAN 8-mers,0.0574 % of ANNNNAAN 8-mers,0.0388 % of ANNNNAAN 8-mers
AAGGAAAC,0.0385 % of ANNNNAAN 8-mers,0.0403 % of ANNNNAAN 8-mers,0.0511 % of ANNNNAAN 8-mers,0.038 % of ANNNNAAN 8-mers
ACGTGAAC,0.0153 % of ANNNNAAN 8-mers,0.0247 % of ANNNNAAN 8-mers,0.0215 % of ANNNNAAN 8-mers,0.0206 % of ANNNNAAN 8-mers
AACTGAAG,0.0256 % of ANNNNAAN 8-mers,0.0391 % of ANNNNAAN 8-mers,0.0215 % of ANNNNAAN 8-mers,0.0338 % of ANNNNAAN 8-mers
ATGTGAAC,0.0374 % of ANNNNAAN 8-mers,0.0386 % of ANNNNAAN 8-mers,0.0367 % of ANNNNAAN 8-mers,0.0388 % of ANNNNAAN 8-mers
ACGGGAAA,0.0492 % of ANNNNAAN 8-mers,0.0564 % of ANNNNAAN 8-mers,0.0496 % of ANNNNAAN 8-mers,0.0586 % of ANNNNAAN 8-mers
ACGAAAAA,0.0431 % of ANNNNAAN 8-mers,0.0409 % of ANNNNAAN 8-mers,0.0578 % of ANNNNAAN 8-mers,0.0355 % of ANNNNAAN 8-mers
AGTCTAAA,0.037 % of ANNNNAAN 8-mers,0.0501 % of ANNNNAAN 8-mers,0.0398 % of ANNNNAAN 8-mers,0.0504 % of ANNNNAAN 8-mers
ATCAGAAT,0.085 % of ANNNNAAN 8-mers,0.116 % of ANNNNAAN 8-mers,0.0777 % of ANNNNAAN 8-mers,0.0784 % of ANNNNAAN 8-mers
ACCCTAAT,0.037 % of ANNNNAAN 8-mers,0.0518 % of ANNNNAAN 8-mers,0.0273 % of ANNNNAAN 8-mers,0.0223 % of ANNNNAAN 8-mers
AGGCCAAT,0.0339 % of ANNNNAAN 8-mers,0.0443 % of ANNNNAAN 8-mers,0.0316 % of ANNNNAAN 8-mers,0.0413 % of ANNNNAAN 8-mers
AATTTAAG,0.15 % of ANNNNAAN 8-mers,0.142 % of ANNNNAAN 8-mers,0.144 % of ANNNNAAN 8-mers,0.12 % of ANNNNAAN 8-mers
AGCATAAC,0.082 % of ANNNNAAN 8-mers,0.099 % of ANNNNAAN 8-mers,0.0207 % of ANNNNAAN 8-mers,0.038 % of ANNNNAAN 8-mers
AGGTCAAG,0.0297 % of ANNNNAAN 8-mers,0.042 % of ANNNNAAN 8-mers,0.0277 % of ANNNNAAN 8-mers,0.0289 % of ANNNNAAN 8-mers
AGCTAAAT,0.0652 % of ANNNNAAN 8-mers,0.0633 % of ANNNNAAN 8-mers,0.0738 % of ANNNNAAN 8-mers,0.0479 % of ANNNNAAN 8-mers
ACGACAAC,0.0126 % of ANNNNAAN 8-mers,0.0132 % of ANNNNAAN 8-mers,0.0133 % of ANNNNAAN 8-mers,0.0149 % of ANNNNAAN 8-mers
ACTGTAAA,0.0404 % of ANNNNAAN 8-mers,0.042 % of ANNNNAAN 8-mers,0.0406 % of ANNNNAAN 8-mers,0.0388 % of ANNNNAAN 8-mers
ACTGAAAA,0.0313 % of ANNNNAAN 8-mers,0.0363 % of ANNNNAAN 8-mers,0.0328 % of ANNNNAAN 8-mers,0.0363 % of ANNNNAAN 8-mers
ATAGAAAA,0.0767 % of ANNNNAAN 8-mers,0.0771 % of ANNNNAAN 8-mers,0.0695 % of ANNNNAAN 8-mers,0.0619 % of ANNNNAAN 8-mers
AACACAAG,0.0194 % of ANNNNAAN 8-mers,0.0253 % of ANNNNAAN 8-mers,0.0219 % of ANNNNAAN 8-mers,0.0206 % of ANNNNAAN 8-mers
ACTACAAA,0.0214 % of ANNNNAAN 8-mers,0.0391 % of ANNNNAAN 8-mers,0.0285 % of ANNNNAAN 8-mers,0.0256 % of ANNNNAAN 8-mers
